The values that follow come from PubChem BioAssay.

Experiment [1] is described as follows: growth inhibition of DIPG glioma cells, dose response, cell-based, SU-DIPG-XIII, MIPE4.0, CellTiter-Glo, qHTS (AID 1347061; cut-off not given, nearly all actives have AC50 up to about 37 µM;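 further: cells exposed to compound for 48 hours before readout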). The conditions noted are these: SU-DIPG-XIII viability, CellTiter-Glo ATP luminescence.
A short description of experiment [2]: growth inhibition of DIPG glioma cells, dose response, cell-based, JHH-DIPG-1, MIPE4.0, CellTiter-Glo, qHTS (AID 1347062; cut-off not given, nearly all actives have AC50 up to about 27 µM;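 on AC50: cells exposed to compound for two days before readout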). The conditions noted are these: JHH-DIPG-1 viability, CellTiter-Glo ATP luminescence.
Experiment [3] is described as follows: growth inhibition of DIPG glioma cells, dose response, cell-based, SU-DIPG-IV, MIPE4.0, CellTiter-Glo, qHTS (AID 1347063).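 Further: compound exposure lasted 48 hours before the viability readout.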 The conditions noted are these: SU-DIPG-IV viability, CellTiter-Glo ATP luminescence.
Experiment [4] in a line: SU-DIPG-VI glioma cell viability, MIPE4.0 library, CellTiter-Glo luminescence, qHTS (AID 1347066).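 Further: cells exposed to compound for 48 hours before readout.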 Particulars: CellTiter-Glo ATP luminescence.
Experiment [5] is described as follows: sensitizers of A549 cells to miR-34 induction, primary screen, imaging, A549 dox-inducible miR-34, nuclei and caspase counts (AID 1347080;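 active means compounds whose cell count with miR-34 switched on is under 0.7 times the count with it off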). The conditions noted are these: A549 miR-34 inducible, Hoechst nuclei count, 48 h.
The nature of experiment [6]: survival rescue of mitochondrial mutant cells in low glucose, primary screen, MELAS cybrids, Rieske KO mouse fibroblasts, CellTiter-Glo (AID 1508586;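 active means mean z-score across replicates of 1.96 or higher in either the MELAS or the Rieske mutant cell line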;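 further: z relative to plate mean and SD of compound and empty wells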).
Experiment [7] is described as follows: SU-DIPG-XXV glioma cell viability, MIPE5.0 library, qHTS (AID 1347068; cut-off not given, nearly all actives have IC50 up to about 30 µM).
A short description of experiment [8]: viability loss in pontine glioma line – cell-based, SU-DIPG-XXV, MIPE5.0, CellTiter-Glo, qHTS, dose response (AID 1347065; cut-off not given, nearly all actives have AC50 up to about 26 µM;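 further: cells exposed to compound for 48 hours before ATP readout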). Particulars: CellTiter-Glo ATP luminescence.
A short description of experiment [9]: LFS_MB_P medulloblastoma growth inhibition, cell-based, chromothripsis tumors, cisplatin or BGB combos (AID 1671449; in the data active means inhibition above about 80%;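 further: cells exposed for 96 hours; 0% = vehicle DMSO and 100% = killing by high DMSO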). Particulars: LFS_MB_P medulloblastoma cells.
The nature of experiment [10]: HDN33 neuroblastoma growth inhibition, cell-based, chromothripsis tumors, cisplatin or BGB combos (AID 1671450; in the data active means inhibition above about 80%;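 further: cells exposed to compound for four days; 0% = vehicle DMSO and 100% = cell killing by high DMSO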). The conditions noted are these: HDN33 neuroblastoma cells, stronger effect = higher value.
Experiment [11] is described as follows: ICB984 medulloblastoma cell growth inhibition, synergistic combos for chromothripsis tumors, cisplatin or BGB combos (AID 1671451; call rule not given here;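 further: cells exposed for 96 hours before readout; 0% = vehicle DMSO and 100% = killing by high DMSO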). Particulars: ICB984 medulloblastoma cells, drug combinations, stronger effect = higher value.
Experiment [12] can be described thus: LFS_MB_1R medulloblastoma cell growth inhibition, synergistic combos for chromothripsis tumors, cisplatin or BGB combos (AID 1671452; in the data active means inhibition above about 80%;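 further: cells exposed for 96 hours before readout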). Particulars: LFS_MB_1R medulloblastoma cells, stronger effect = higher value.
A short description of experiment [13]: HTB85 osteosarcoma cell growth inhibition, synergistic combos for chromothripsis tumors, BGB or cisplatin IC20 combos (AID 1671453; in the data active means inhibition above about 80%;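 further: cells exposed for 96 hours before readout; 0% = vehicle DMSO and 100% = high DMSO killing control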). Particulars: HTB85 osteosarcoma cells, drug combinations, stronger effect = higher value.
Experiment [14] is described as follows: MDA-MB-436 breast carcinoma cell growth inhibition, synergistic combos for chromothripsis tumors, BGB or cisplatin combos (AID 1671458; call rule not given here;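 further: cells exposed for 96 hours; 0% = vehicle DMSO and 100% = killing by high DMSO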). The conditions noted are these: MDA-MB-436 breast carcinoma growth inhibition, drug combinations, stronger effect = higher value.
A short description of experiment [15]: growth inhibition of BT084 medulloblastoma cells, cell-based, ICGC_MB145, cisplatin and BGB IC40 combos (AID 1671461; in the data active means inhibition above about 80%;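 further: cells exposed to drugs for 96 hours; 0% = vehicle DMSO and 100% = high DMSO full killing control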). The conditions noted are these: drug combinations, stronger effect = higher value.
Experiment [16] in a line: growth inhibition of RCMB18 medulloblastoma cells, cell-based, cisplatin and BGB IC40 combos (AID 1671462; in the data active means inhibition above about 80%;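 further: cells exposed to compound for four days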). Particulars: stronger effect = higher value.
The nature of experiment [17]: growth inhibition of CRL1545 osteosarcoma cells, cell-based, cisplatin and BGB IC20 combos (AID 1671464; in the data active means inhibition above about 80%;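 further: cells exposed to compound for 96 hours before readout; 0% = vehicle DMSO and 100% = high DMSO killing control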). Particulars: stronger effect = higher value.
The mark [18] stands for this setting: stronger effect = lower value, cell number ratio, induced over uninduced.
Where [19] appears, read: measured here: relative caspase fold change +Dox/-Dox.
[20] abbreviates: measured here: total cells with miR-34 induction, stronger effect = lower value.
The mark [21] stands for this setting: measured here: total cells without miR-34 induction.
Where [22] appears, read: MELAS cybrid survival, CellTiter-Glo 48 h, stronger effect = higher value.
Where [23] appears, read: Rieske KO mouse fibroblast survival, CellTiter-Glo 72 h.
Setting [24] is: measured here: combination with BGB IC40, at 0.05 µM.
[25] abbreviates: measured here: with BGB IC20 combination, at 0.5 µM.
[26] abbreviates: measured here: with cisplatin IC20 combination, at 0.5 µM.
Setting [27] is: measured here: combination with cisplatin, at 0.5 µM.

“And” between values parts separate entries of the source, which are not always exact repeats. Equal entries are not always repeated. Records with an inconclusive call do not appear. The source made the active and inactive calls. Unless noted, cut-off not given; nearly all actives show AC50 up to about 30 µM.

Consider `NC(N)=Nc1nc(CSCCC(N)=NS(N)(=O)=O)cs1`, for which the result in experiment [1], in experiment [2], in [3] and in experiment [4] was inactive. In addition, the fold change in [5] (setting [18]) was 0.921 (inactive) and 0.901 (inactive) and 0.846 (inactive); in [5] (setting [19]), 1.73 and 0.639 and 1.03. Moreover, the cell count in experiment [5] (setting [20]) was 9300 and 8340 and 7700; in experiment [5] (setting [21]) it was 10100 and 9260 and 9100. Moreover, the z-score in experiment [6] (setting [22]) was 0.605 (inactive) and -0.262 (inactive); in experiment [6] (setting [23]), -0.158 and 0.443.

Regarding `Clc1cccc(-c2nnnn2Cc2cccnc2)c1Cl`, the outcome in experiment [1], in [2], in experiment [3] and in [4] was inactive.

In the case of `CCn1c(C(=O)N(C2CC2)C2CC2)cc2c3c(ncn3C)c(Nc3cc(C)n(C)n3)nc21`, the molecule was classed as inactive in experiment [1], in [2], in experiment [3], in experiment [4] and in experiment [7].

Take `CC1(C)C(=O)N(CCN2CCC(C(=O)c3ccc(F)cc3)CC2)c2ccccc21`: the molecule was called inactive in experiment [1], in experiment [2] and in [3]. The fold change in experiment [5] (setting [18]) was 0.986 (inactive); in [5] (setting [19]) it was 1.27. Besides, the cell count in experiment [5] (setting [20]) amounted to 7420; in experiment [5] (setting [21]) it was 7530.

With `CCCCCCCCCCCCCCCC(=O)OC[C@@H](NC(=O)C(Cl)Cl)[C@H](O)c1ccc([N+](=O)[O-])cc1`, the molecule was classed as inactive in [1], in experiment [2], in experiment [3] and in experiment [4].

As for `N#CC1(c2cccc(C(=O)Nc3cc(Oc4ccc5nc(NC(=O)C6CC6)sc5n4)ccc3F)c2Cl)CC1`, the concentration at half-maximal activity (AC50) in experiment [1] was 935 nM (active); in experiment [2], 18700 nM (active); in experiment [8], 833 nM (active). In addition, the call in [4] was inactive.

`Nc1nc(F)nc2c1ncn2[C@@H]1O[C@H](CO)[C@@H](O)[C@H]1O`: the AC50 in experiment [1] was 1050 nM (active); in [2] it was 590 nM (active); in experiment [3] it was 264 nM (active); in experiment [4], 833 nM (active).

`C[N+]1(C)[C@@H]2CC(OC(=O)C(O)(c3cccs3)c3cccs3)C[C@H]1[C@@H]1O[C@@H]12` (stereo partly specified): the molecule was called inactive in experiment [1], in [2], in [3] and in [4]. The fold change in experiment [5] (setting [18]) was 0.899 (inactive); in experiment [5] (setting [19]) it was 1.32. For the same molecule, the cell count in experiment [5] (setting [20]) was 10300; in [5] (setting [21]) it was 11500. Further, the z-score was -0.0486 (inactive) in [6] (setting [22]) and -0.119 in [6] (setting [23]).

On to `Nc1nc(=O)n([C@H]2CSC(CO)O2)cc1F` (stereo partly specified), for which the outcome in experiment [1], in [2], in experiment [3] and in experiment [4] was inactive.

In the case of `O=C(O)CO.[NH2-].[NH2-].[Pt+2]`, the molecule was called inactive in experiment [1], in experiment [2], in [3] and in experiment [4]. Besides, the inhibition in [9] (at 0.5 µM, stronger effect = higher value) is -35.8% (inactive); in experiment [9] (measured here: combination with BGB IC20, at 0.005 µM) it was -22.6%; in [9] (measured here: combination with BGB IC40, at 0.005 µM), -55.5%; in experiment [9] (setting [24]), -20.9%; in experiment [9] (measured here: combination with cisplatin, at 0.5 µM, stronger effect = higher value) it was -40.8%; in experiment [9] (measured here: combination with cisplatin, at 5 µM, stronger effect = higher value), -22.9%. Besides, the inhibition in experiment [10] (BGB combo, at 5 µM) was -38.9%; in experiment [10] (at 0.5 µM) it was 11.9% (inactive); in experiment [10] (cisplatin combo, at 5 µM) it was 6.72%; in [10] (setting [25]), 3.13%; in experiment [10] (setting [26]), 36.3%; in experiment [10] (single agent, at 5 µM), -22.5%. Also, the inhibition was -33.3% in [11] (BGB IC20 combo, at 0.005 µM); -24.4% in [11] (BGB IC40 combo, at 0.005 µM); -27.5% in [11] (BGB IC40 combo, at 0.05 µM); -23.1% (inactive) in experiment [11] (at 0.5 µM); -34.1% in [11] (cisplatin combo, at 0.05 µM); -33.3% in experiment [11] (cisplatin combo, at 0.5 µM). The inhibition in experiment [11] (cisplatin combo, at 5 µM) was -25.6%; in experiment [11] (measured here: 5 uM single agent, at 5 µM), -2.84%; in [12] (at 0.5 µM), -13.7% (inactive); in experiment [12] (setting [24]), -19.6%; in [12] (setting [27]) it was -19.7%; in experiment [12] (measured here: combination with cisplatin, at 5 µM), -34.1%. Besides, the inhibition in experiment [13] (at 0.5 µM) is 1.55% (inactive); in experiment [13] (measured here: with BGB IC20, at 0.5 µM) it was 26.1%; in experiment [13] (measured here: with BGB IC20, at 5 µM) it was -2.11%; in [13] (measured here: with cisplatin IC20, at 0.5 µM), -15.5%; in experiment [13] (measured here: with cisplatin IC20, at 5 µM), -7.66%; in experiment [13] (single agent, at 5 µM), -0.083%. Besides, the inhibition was -15.3% (inactive) in experiment [14] (at 0.5 µM); -9.4% in experiment [14] (measured here: BGB combination, at 0.5 µM); 1.16% in experiment [14] (measured here: BGB combination, at 5 µM); -35.5% in experiment [14] (measured here: cisplatin combination, at 0.5 µM); -23.8% in experiment [14] (measured here: cisplatin combination, at 5 µM); -4.94% (inactive) in experiment [15] (at 0.5 µM). Further, the inhibition in experiment [15] (cisplatin combination, at 0.5 µM) is 2.17%; in experiment [15] (cisplatin combination, at 5 µM), -267%; in [15] (measured here: BGB IC40 combination 0.05 uM, at 0.05 µM), -15.1%; in experiment [15] (single agent, at 5 µM), -4.36%; in experiment [16] (at 0.5 µM), -16.2% (inactive); in experiment [16] (cisplatin combo, at 5 µM), 4.38%. Moreover, the inhibition is -28.2% in experiment [16] (measured here: BGB IC40 combination, at 0.05 µM); 6.48% in experiment [16] (setting [27]); -8.12% in experiment [16] (single agent, at 5 µM); -2.61% (inactive) in experiment [17] (at 0.5 µM); -12.1% in experiment [17] (setting [25]); 0.578% in [17] (setting [26]). Further, the inhibition in [17] (single agent, at 0.05 µM) was -10.5%; in experiment [17] (single agent, at 5 µM), -18%.
